Laboratory results from PubChem BioAssay AID504377 (National Center for Advancing Translational Sciences (NCATS), 2011).
Active and inactive are the calls of the source. The rule behind the calls is not given here.

Experiment: Immunofluorescence assay for phosphorylation of ATM-targeted proteins for Identifying a Potential Treatment of Ataxia-Telangiectasia: SAR for Probe
Details: F2111 A-T fibroblasts, KAP-1 pS824 immunofluorescence, NCS
Text: NIH Chemical Genomics Center [NCGC] NIH Molecular Libraries Probe Centers Network [MLPCN] MLPCN Grant: MH089030-01 Assay Submitter (PI): Wei Zheng and Yosef Shiloh Ataxia-telangiectasia (A-T) is a devastating and progressive disease for which, there is no cure. Although A-T is a multisystem disease, it is stereotyped characterized by its neurological symptoms such as truncal ataxia, due to cerebellar cortical degeneration of the Purkinje and granule cells. Other symptoms of A-T are telangiectasias (dilated blood vessels), primary immunodeficiency, marked sensitivity to ionizing radiation (IR), chromosomal instability and predisposition to cancer. The underlying genetic cause of A-T is null mutations in the ATM (A-T mutated) gene. ATM is a nuclear serine/threonine kinase that functions as a master regulator of the cellular responses to double strand breaks (DSBs) in the DNA. Upon activation by DSBs, ATM phosphorylates a plethora of downstream targets, including KAP-1 on […]. KAP-1 phosphorylation occurs shortly in response to DSBs and mediates global chromatin relaxation, which facilitates DSB repair. To screen for small molecules that will compensate for the loss of ATM in cells derived from A-T patients, we monitored KAP-1 phosphorylation as a readout for ATM-like activity using an AlphaLISA assay. […]

Row | Structure (SMILES) | Potency
1 | CC(=O)c1c(O)c(C)c(O)c(Cc2c(O)c3c(c(C(=O)/C=C/c4ccccc4)c2O)OC(C)(C)C=C3)c1O | 10 µM (active)
